In PMC4336329 (PLoS ONE, 2015):
Hit rate of the full screen: of about 310,000 compounds, about 14,000 (4.5%) showed an effect of 50% or more. The effect is printed as a negative number. This excerpt belongs to a sample that is enriched for strong results.

Each compound was assayed against human ether-à-go-go-related gene (hERG) potassium channel (human, UniProt Q12809) (assay: primary screen, population patch clamp on CHO cells stably expressing hERG; higher = less effect of the substance).
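Note: peak tail current of the secondary pulse compared with the same well before compound.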

Sequence of human ether-à-go-go-related gene (hERG) potassium channel (Q12809 whole entry, looked up): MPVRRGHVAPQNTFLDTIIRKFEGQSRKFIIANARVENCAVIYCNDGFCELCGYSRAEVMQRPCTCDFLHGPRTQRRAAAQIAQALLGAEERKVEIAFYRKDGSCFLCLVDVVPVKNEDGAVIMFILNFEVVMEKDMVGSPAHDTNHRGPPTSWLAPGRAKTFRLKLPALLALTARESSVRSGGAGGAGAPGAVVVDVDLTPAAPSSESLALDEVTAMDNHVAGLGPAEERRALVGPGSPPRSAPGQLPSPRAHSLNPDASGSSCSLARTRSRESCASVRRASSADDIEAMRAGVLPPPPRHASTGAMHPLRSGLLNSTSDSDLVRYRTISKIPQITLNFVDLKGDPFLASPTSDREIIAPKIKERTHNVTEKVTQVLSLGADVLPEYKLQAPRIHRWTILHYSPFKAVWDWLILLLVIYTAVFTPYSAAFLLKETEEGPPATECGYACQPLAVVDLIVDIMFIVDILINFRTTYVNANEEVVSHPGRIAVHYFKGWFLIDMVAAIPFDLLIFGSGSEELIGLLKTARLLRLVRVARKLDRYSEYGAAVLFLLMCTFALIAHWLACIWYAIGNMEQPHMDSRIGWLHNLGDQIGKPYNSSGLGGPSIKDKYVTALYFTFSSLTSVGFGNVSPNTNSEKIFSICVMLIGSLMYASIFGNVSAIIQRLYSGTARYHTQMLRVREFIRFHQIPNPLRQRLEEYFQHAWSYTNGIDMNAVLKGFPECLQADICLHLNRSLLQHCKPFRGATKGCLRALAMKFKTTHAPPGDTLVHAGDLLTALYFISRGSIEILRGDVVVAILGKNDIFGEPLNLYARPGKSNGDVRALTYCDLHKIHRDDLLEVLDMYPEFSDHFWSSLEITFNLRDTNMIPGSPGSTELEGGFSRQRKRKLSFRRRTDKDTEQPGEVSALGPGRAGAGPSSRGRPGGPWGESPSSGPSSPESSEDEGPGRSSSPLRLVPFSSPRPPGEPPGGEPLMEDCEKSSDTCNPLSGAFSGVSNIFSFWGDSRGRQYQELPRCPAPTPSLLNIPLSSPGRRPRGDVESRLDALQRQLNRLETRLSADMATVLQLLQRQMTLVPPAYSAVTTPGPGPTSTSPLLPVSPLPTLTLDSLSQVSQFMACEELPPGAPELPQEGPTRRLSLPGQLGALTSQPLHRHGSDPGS

SMILES	hERG current change (%, negative = inhibition) at 10uM
O=C(c1ccccc1)c1ccc(C(=O)N2CCN(c3ccccc3Cl)CC2)cc1	-13.3%
CCOC(=O)C1(CCOc2ccccc2)CCN(Cc2ccc(OCC)c(CO)c2)CC1	-79.5%
Cc1sc2ncnc(N3CCC(C(=O)N(C)CC(=O)Nc4ccc(Cl)c(C(F)(F)F)c4)CC3)c2c1C	3.47%
Cn1c(N)c(C(=O)COC(=O)CC2CC3CCC2C3)c(=O)n(C)c1=O (stereo not drawn)	-64.4%
CC(C)[C@H]1C(=O)Nc2ccccc2N1C(=O)N[C@@H](Cc1ccccc1)C(=O)N[C@@H](Cc1ccccc1)C(=O)O	5.66%
COC(=O)c1ccc(N2CCOCC2)c(NC(=O)c2ccco2)c1	1.95%
CCc1cccc(C)c1NC(=O)COC(=O)c1ccc2c(c1)S(=O)(=O)c1ccccc1C2=O	-0.0165%
CC(C)N1CCN(Cc2cccc3c2OCO3)CC1CCO (stereo not drawn)	-0.928%
O=C(CN(Cc1ccccc1)S(=O)(=O)c1ccc(F)cc1)NCc1ccccn1	-10.6%
CCCCOP(=O)(c1ccc(N(C)C)cc1)C(O)c1ccc(OC)cc1 (stereo not drawn)	-2.61%
O=C(NCCc1ccccc1)C1CCN(C2CCN(Cc3ccc(CO)o3)CC2)CC1	18.2%
CCC(CC)COC(=O)C(C#N)c1nc2ccccc2nc1N1CCN(CC)CC1 (stereo not drawn)	-72.7%
COc1ccc(NC(=S)NCCCN2CCCC2)cc1	5.95%
CC(NC(=O)C1CCC1)c1ccc2c(c1)OCO2 (stereo not drawn)	-5.51%
CN(C(=O)COC(=O)c1cn(-c2ccccc2)nc1-c1ccccc1)C1CCS(=O)(=O)C1 (stereo not drawn)	-16.6%
CC1CCc2cc(F)ccc2N1C(=O)C1(C)CC1(Cl)Cl (stereo not drawn)	4.51%
Cn1nc(C(F)(F)F)c(-c2ccccc2)c1NC(=O)c1ccco1	-3.07%
CCN1CCc2c(sc(NC(=O)c3ccc4ccccc4c3)c2C(N)=O)C1.Cl	7.59%
CCCC(O)(c1ccc(OC)cc1)C(CN(C)C)c1ccccc1 (stereo not drawn)	-4.69%
Br.COC(=O)Cn1c(=N)n(CCN2CCCCC2)c2ccccc21	-19.2%
COc1ccc(N2CCN(C(=O)c3ccccc3F)CC2)c([N+](=O)[O-])c1	-51.3%
CC(C)Oc1cccc(C(=O)C2CCCN(Cc3cccn3-c3ccccn3)C2)c1 (stereo not drawn)	-78.8%
CCOc1ccc(NS(=O)(=O)c2ccc(C(=O)NCCCN3CCCC3=O)cc2)cc1	7.23%

SMILES	hERG current change (%, negative = inhibition) at 10uM
O=C(NC1CC1)c1cccc(Oc2ccccc2)c1	1.52%
O=C(O)C(=O)O.c1ccc(CC2CCN(Cc3ccccn3)CC2)cc1	-23.1%
CCN(CC(=O)Nc1ccccc1OC)C(=O)c1ccccc1Sc1ccccc1C#N	8.48%
COc1ccccc1N(C)C(=O)c1cc(S(=O)(=O)N2CCCC2)cn1C	-3.55%
CC1=C(C(=O)OC(C)C)C(c2ccc(F)cc2)NC(=O)N1 (stereo not drawn)	-5.4%
O=C1c2oc3ccccc3c(=O)c2C(c2ccccn2)N1Cc1ccccc1 (stereo not drawn)	5.53%
O=C(CNC(=O)/C(=C/c1ccccc1)NC(=O)c1ccc(Br)cc1)OCc1ccccc1	-64%
CCOC(=O)c1ccc(NC(=O)CCCN2C(=O)NC3(CCCC3)C2=O)cc1	-3.62%
CCn1c(SCC(=O)N/N=C/C=C\c2ccccc2[N+](=O)[O-])nc2ccccc21	-63.8%
CC(=O)c1c(C)n(CCCOC(C)C)c2ccc(O)cc12	-30.4%
CCC(CC)C(=O)OCC(=O)Nc1cccc(S(=O)(=O)N(C)c2ccccc2)c1	14.3%
CCc1ccc2[nH]c(=O)c(CN(CC3CCCO3)C(=S)NCc3ccco3)cc2c1 (stereo not drawn)	-21.6%
CCN(CCn1cccn1)C(=O)CCc1nnc(CCc2ccccc2OC)o1	5.73%
C[Se]C[C@@H](N)C(=O)O.Cl	12.3%
O=C(CN1CCOCC1)Nc1ccc2c(c1)OCO2	17.3%
CCOC(=O)C1=C(N)OC2=C(C(=O)CCC2)C1c1ccc(C)s1 (stereo not drawn)	-54.3%
CCn1nnc(NC(=O)C(C)(c2ccccc2)c2ccccc2)n1	-10.4%
CCc1nnc(NS(=O)(=O)c2ccc(NC(=O)/C=C/c3ccc(F)cc3)cc2)s1	8.28%
CCN(CC1CCCN(CCc2cccc(F)c2)C1)C(=O)c1cc(C)oc1C (stereo not drawn)	-66.8%
N#Cc1ccc(CN2CCN(C(=O)c3cccc(S(=O)(=O)N4CCCCCC4)c3)CC2)cc1	-75.8%
COc1cc(C(CCN2CCN(c3ccccc3)CC2)c2c(OC)cc(OC)c3ccc(=O)oc23)cc(OC)c1OC (stereo not drawn)	-8.86%
CCOc1ccc(CCNC(=O)c2nnc(Cc3ccc(F)cc3)o2)cc1OCC	-1.78%
